ChEMBL document CHEMBL3988442, “University of Dundee, Small-Polar-MMV Screening Library” (2021)

These compounds were tested against Shiga toxin 2 (Escherichia coli O157:H7) (UniProt P09385+P09386) (assay: E. coli 0.157:H7 Shiga Toxin SOP - stx2 screening assay). Settings: 30 µM.
Assay type: functional
Parameters: scale not given: direction of the effect not stated beside the values
`Cc1nc(C2CCCN2CC(=O)NCCOc2ccccc2)no1` (centres undefined) showed a Percent Effect of -11.3%. In the case of `Fc1ccccc1-c1noc2c1CN(CC1CC1)CC2`, the Percent Effect is reported as -8.88%. `CC(C)CCOCCNC(=O)Nc1cc(C(F)(F)F)c[nH]c1=O` showed a Percent Effect of 5.72%. For `Cc1cn2c(n1)CCC(NC(=O)CCC(F)(F)F)C2` (centres undefined), the Percent Effect was 5.05%. For `OC(CN1CCCCCCC1)c1ccc(F)cc1` (centres undefined), the Percent Effect was 10.8%. In the case of `O=C(c1cscn1)N1C[C@H]2CCCC(OCc3cccnc3)[C@H]2C1` (some centres undefined), the Percent Effect is reported as -13.5%. For `N#Cc1ccc(C(=O)NCCCNc2ccc(C(F)(F)F)cn2)cc1`, the Percent Effect was 28.9%. `CN(CCNC(=O)Nc1ccncc1)C1CCCCC1` gave a Percent Effect of -5.92%. Work on `O=C([C@H]1CCCO1)N1CCc2ncnc(NC3CC3)c2CC1` yielded a Percent Effect of -32%. `COCc1nc(C(=O)NS(=O)(=O)c2ccc(C)s2)cs1` gave a Percent Effect of -34.1%. For `CC(C)c1cc(NC(=O)CN2CCNC(=O)C2)on1`, the Percent Effect was -3.5%. Compound `O=C(COc1coc(CN2CCCCC2)cc1=O)NCc1ccccc1` has a Percent Effect of -39.3%. `c1ccc(-c2nc(CN3CCc4c(ncn4C4CC4)C3)cs2)cc1` showed a Percent Effect of -40.4%. `CN(Cc1ccsc1)C(=O)CN1CCOC(Cn2cccn2)C1` (centres undefined) was tested, and the Percent Effect was -18.6%. For `CC(C)N1CCc2c(C#N)c(NCc3ccco3)n3cnnc3c2C1`, the Percent Effect was -4.38%. `Cn1cc(CN2CC[C@@H]3[C@@H](CCC(=O)N3CCC3=CCCCC3)C2)cn1` was tested, and the Percent Effect was -13%. Compound `CC(=O)N(Cc1ncc(C(C)C)o1)C1CCN(Cc2ncc[nH]2)C1` (centres undefined) has a Percent Effect of 10.9%. Work on `COc1ccc(S(=O)(=O)N2CCCC3(CCCN3S(C)(=O)=O)C2)cc1` (centres undefined) yielded a Percent Effect of 0.605%. With `CN(C)C(=O)N1CCN(C(=O)CCc2ccccc2)[C@H]2CS(=O)(=O)C[C@H]21` the Percent Effect was -13.3%. For `Cc1cnn(C2CCCN(C(=O)CCCOc3cccc(F)c3)C2)c1` (centres undefined), the Percent Effect was 11.8%. Work on `CN(CC1CCCO1)C1CCN(CCc2ccccn2)CC1` (centres undefined) yielded a Percent Effect of -6.44%. Work on `Cc1cc(CNc2cc(Cl)ccc2Cl)no1` yielded a Percent Effect of 2.51%. `Cc1nnc2n1CCN(Cc1csc(CC(=O)N(C)C)n1)C2` showed a Percent Effect of 5.11%. Work on `COc1ccc(CNC(=O)Nc2cccnc2N2CCCC2)cc1O` yielded a Percent Effect of 10.6%. In the case of `CN(C)S(=O)(=O)N1CCCC(c2cccc(Cc3ccccc3)n2)C1` (centres undefined), the Percent Effect is reported as 67.3%. `CCc1ncc(CN(C)C(=O)Nc2cccnc2N2CCCC2)s1` showed a Percent Effect of -14.5%. `O=S(=O)(CCN1CCOC(Cn2cccn2)C1)C(F)(F)F` (centres undefined) was tested, and the Percent Effect was 191%. With `Cc1nnc(N2CCCC3(CN(Cc4ccc(C)s4)CCO3)C2)o1` (centres undefined) the Percent Effect was -45.3%. Compound `Cc1nc(C2CCCN(C(=O)c3sccc3C3CC3)C2)no1` (centres undefined) has a Percent Effect of 0.602%. `O=C(c1cccn2ccnc12)N1CCCN(c2cccnn2)CC1` gave a Percent Effect of 22.9%. With `COc1ccc(CC(=O)N2CCCCC2Cn2cccn2)cc1OC` (centres undefined) the Percent Effect was -6.84%. Work on `O=C(NCCCN1CCOCC1)c1cc(-c2ccc3c(c2)CCO3)n[nH]1` yielded a Percent Effect of -67.7%. Work on `CCCc1cc(C(=O)N(C)Cc2cccc3ncccc23)n(C)n1` yielded a Percent Effect of -12.5%. Work on `NC(=O)C1(Cc2ccccc2-c2ccccc2)CCCN(CC2CC2)C1` (centres undefined) yielded a Percent Effect of -5.72%. With `O=C(c1ccc2c(c1)CCCC2)N1CCOCC1c1ncon1` (centres undefined) the Percent Effect was 0.194%. Work on `CN(C(=O)c1cc(Cl)c[nH]1)C1CCN(c2ccccn2)CC1` yielded a Percent Effect of 1.72%. For `COCC1CC2(CCN(C(=O)c3cccn3C)CC2)CN1C(C)C` (centres undefined), the Percent Effect was -6.37%. `CN(C)c1cc2c(nn1)CCN(C(=O)C1Cc3ccccc3S1)C2` (centres undefined) was tested, and the Percent Effect was -20.9%. Work on `CC(C)NC(=O)c1nnn(-c2cccc(C(F)(F)F)c2)c1C1CC1` yielded a Percent Effect of 8.87%.
